This is one part of a sample in which hits are shown more often than they occur.
HIV RNase H inh: HIV-1 RT RNase H inhibitors, primary screen, biochemical, fluorescence; Gag-Pol polyprotein (Human immunodeficiency virus type 1 group M subtype B (isolate …; RT-RNase H RNA/DNA duplex cleavage; inhibition, % at 10 µM; 1.9% of 65,000 active; in the data active = inhibition above about 50%
Active calls of the source: *.

SMILES | HIV RNase H inh
CCS(=O)(=O)c1ccc(O)c(N2C(=O)C3C4C=CC(C4)C3C2=O)c1 (stereo not given) | -7
COc1ccc(N2CCN(C(c3ccccc3OC)c3nnnn3Cc3ccco3)CC2)cc1 (stereo not given) | 51*
CCOC(=O)c1c(-c2ccccc2)csc1NC(=O)c1nn(CC)cc1Br | 67*
N#Cc1c2c(nc(N)c1-c1ccccc1)CCCCC2 | 1
CCC1=NC(c2ccccc2Cl)N(O)C1(C)C (stereo not given) | -11
COc1ccccc1NC(=O)C1=C(C)Nc2nnnn2C1c1ccncc1 (stereo not given) | -56
Cc1oc2c(O)c(O)ccc2c(=O)c1-c1ccccc1 | 70*
COC(=O)c1ccc(Oc2nc3ccccc3n3c(C)nnc23)cc1 | -7
COC(=O)CN(c1ccc(F)cc1)S(=O)(=O)c1ccccc1 | -8
CCN(c1ccccc1)S(=O)(=O)c1cnc[nH]1 | -27
Cc1cc(NC(=O)CSc2nc3ccccc3[nH]2)no1 | -3
CC(C)c1nc2sc3c(NCc4ccco4)ncnc3c2c2c1COC(C)(C)C2 | 28
Cc1cccc(NC(=O)C2CCN(c3nccc(C)n3)CC2)c1 | -14
CCCC(=O)Nc1ccc(-c2nc3cc(C)c(C)cc3o2)c(O)c1 | 58*
CCc1nnc(NC(=O)CCC(=O)N2CCN(CCOc3ccc(C)cc3)CC2)s1 | 2
CCOC(=O)N1CCN(C(=O)CSc2cc(C)nc3c(-c4ccccc4OC)c(C)nn23)CC1 | -1
CCOc1ccc(C(=O)N2CCC(C(=O)c3ccc4c(c3)OCCO4)CC2)cc1 | -27
C=CCN(C(=O)CSc1nc2[nH]ncc2c(=O)n1-c1ccccc1OC)c1ccccc1 | 18
C=CCn1c(Cc2nc3ccc(Cl)cc3[nH]2)n[nH]c1=S | 58*
COc1nc(-c2ccc(Cl)cc2)ccc1-c1noc(-c2ccco2)n1 | 50*
CCCCCCn1c(O)c(C=NC2CCCCC2N)c(=O)[nH]c1=O (stereo not given) | 51*
O=C(c1ccccc1S(=O)(=O)NCc1ccccc1)N1CCCC1 | -16
CC(=O)c1c(C)[nH]c(C(=O)OCCCCN2C(=O)c3ccccc3C2=O)c1C | -47
CCCn1nnnc1SCC(=O)N(C(C)C)C(C)C | 65*
CCCOc1ccc(N2C(=O)C3ON(c4ccccc4)C(c4ccc(O)c(OC)c4)C3C2=O)cc1 (stereo not given) | 56*
SMILES | HIV RNase H inh
CC1CCc2c(sc(NC(=O)c3noc4c3CCCC4)c2C(N)=O)C1 (stereo not given) | -1
CCCCn1c(SCC(=O)Nc2cc(NC(=O)c3ccco3)ccc2C)nc2ccccc2c1=O | 55*
O=C(CSc1ncn[nH]1)Nc1ccc(Cl)c(Cl)c1 | -15
O=C(COc1ccc(Cl)cc1)Nc1ccc2oc(-c3ccncc3)nc2c1 | -1
COC(=O)c1ccc(CSc2nc3ccccc3c(=O)n2Cc2ccco2)o1 | -52
CC(C)(C)NC(=O)COC(=O)Cc1ccc(Cl)cc1 | -8
C/C(=N\O)C(=O)C(CN1CCCCC1)CN1CCCCC1 | 51*
O=C(CCN1C(=O)c2ccccc2C1=O)N1CCC(c2ccccc2)C1 (stereo not given) | -16
Nc1nc(CN2CCN(c3ccccn3)CC2)nc(Nc2ccc(Cl)cc2)n1 | -2
O=C(Cc1cccs1)N1CCCC(c2nc3c(nnn3Cc3cccc(Cl)c3)c(=O)[nH]2)C1 (stereo not given) | -7
CC1CN(c2nc3c(c(=O)n(C)c(=O)n3C)n2Cc2c(F)cccc2Cl)CC(C)O1 (stereo not given) | 0
COc1ccc(OC)c(NC(=O)C2C3CC4OC(=O)C2C4C3)c1 (stereo not given) | -5
Cc1ccc(NCCNc2ccc(C)cc2)cc1 | -4
O=C(Cn1ncc2c1-c1ccccc1OC2)N1CCN(Cc2ccc3c(c2)OCO3)CC1 | -17
CCOc1ccc(CCNC(=O)C2CCCN(C(=O)N(C)C)C2)cc1OCC (stereo not given) | 6
COc1ccc(-n2nc3cc(C)c(NC(=O)c4cccnc4)cc3n2)cc1 | -9
CCn1c(Cc2ccccc2)nnc1SCC(=O)Nc1nnc(-c2ccccc2)s1 | 0
Nc1c(S(=O)(=O)c2ccccc2)c2nc3ccccc3nc2n1/N=C/c1ccco1 | 27
O=S(=O)(Nc1ncnc2c1oc1ccccc12)c1ccc(Cl)s1 | -5
Cc1ccc2cccc(S(=O)(=O)Nc3ccc4c(c3)OCO4)c2n1 | -42
COc1ccc(N2Cc3ccccc3C2)cc1Cl | 55*
CC(C(=O)NCc1ccc2c(c1)OCO2)N1c2cccc3cccc(c23)S1(=O)=O (stereo not given) | -14
CCOC(=O)N1CCC(NC(=O)C(NS(=O)(=O)c2ccc3c(c2)CCN3C(C)=O)C(C)C)CC1 (stereo not given) | -11
O=C(CCS(=O)(=O)c1ccc(Br)s1)N1CCc2ccccc21 | -2
COC(=O)c1cc(S(=O)(=O)N2CCOCC2)ccc1Sc1ccccc1N | 20
SMILES | HIV RNase H inh
COc1cccc(OC)c1OCC(C)CNCC1CCCO1 (stereo not given) | -8
COc1cccc(N=Cc2ccc(O)cc2O)c1 | 53*
CCOc1cc2[nH]c(=O)n(CCC(=O)NCCc3ccccc3)c(=O)c2cc1OCC | 64*
CCOC(=O)Cn1c(=O)oc2cc(S(=O)(=O)Nc3cc(OCC)ccc3OCC)ccc21 | 2
Cc1cc(C)c(S(=O)(=O)N2CCN(C)CC2)c(C)c1 | -4
NC(=O)CN1C(=O)C2C3C=CC(C3)C2C1=O (stereo not given) | -8
CC1CN(c2ccccc2)C(=O)CS1 (stereo not given) | 3
COCCNC(=O)C1CCN(S(=O)(=O)c2ccccc2)CC1 | 1
CCn1c(SCC(=O)n2c(C)c(C)c3ccccc32)nnc1-c1ccco1 | 3
COc1ccc(CNC(=O)c2c(O)c3cccc4c3n(c2=O)CCC4)cc1OC | -47
O=C(c1ccco1)N1CCN(C(c2cccs2)c2nnnn2C2CCCCC2)CC1 (stereo not given) | -5
COc1ccc(-c2nnc(SCC(=O)NC(C)c3ccccc3)o2)cc1OC (stereo not given) | -15
CCS(=O)(=O)N1CCN(c2nc(-c3ccccc3)cs2)CC1 | 56*
COc1ccc(Cc2nn3c(Cn4nnc5ccccc54)nnc3s2)cc1 | 6
Nn1c(-c2ccco2)n[nH]c1=S | 49
Cc1ccc(Cn2cccc(NC(=O)c3ccco3)c2=O)cc1 | 1
Cn1nnnc1SCC1=C(C(=O)O)N2C(=O)[C@@H](NC(=O)[C@H](O)c3ccccc3)[C@H]2SC1 | 61*
Cc1ccc(N2C(=O)CC(N(O)C3CC(=O)N(c4ccc(C)cc4)C3=O)C2=O)cc1 (stereo not given) | -23
CCCC(=O)N=C1SC2CS(=O)(=O)CC2N1c1ccc(C(C)=O)cc1 (stereo not given) | -6
COc1ccccc1/C=c1\sc2nc(-c3ccncc3)nn2c1=O | -13
O=S(=O)(NCCCN1CCN(c2ccccc2F)CC1)c1cccc2cccnc12 | -9
COCCNC(=O)c1c(N)n(/N=C/c2cccs2)c2nc3ccccc3nc12 | -44
CC(Sc1nc2ccccc2s1)C(=O)N1CCOCC1 (stereo not given) | 0
CCCC(=O)Nc1cccc(NC(=O)CN2CCN(c3ccccc3OC)CC2)c1 | -3
Cn1c(=O)[nH]c(=O)c2c1nc(N1CCCCC1)n2CCOc1ccccc1 | 0
Cc1ccc(C)c(NC(=O)C2CC=CCC2C(=O)O)c1 (stereo not given) | 1
CC1CCc2c(sc(N)c2C(N)=O)C1 (stereo not given) | 65*
